Test results as given in PubChem BioAssay (NCI).
Compounds without any hit were thinned out: in the full panel of roughly 83,000, 20% have a hit.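 Values shown are percent growth following 48 h exposure of cells in 96-well plates to a single concentration of compound; below 10 was considered active.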 Active and inactive are the calls of the source.

Key:
Experiment in all cases: NCI-60 one-dose screen, 48 h (100 = growth as untreated, 0 = no growth, -100 = all killed)
Conditions in all cases: 10 µM unless noted
[1] = test system: HCT-15 colon
[2] = test system: HT29 colon
[3] = test system: SNB-75 CNS
[4] = test system: SNB-19 CNS
[5] = test system: U251 CNS
[6] = test system: PC-3 prostate
[7] = test system: SK-MEL-5 melanoma
[8] = test system: UACC-62 melanoma
[9] = test system: SK-MEL-28 melanoma
[10] = test system: SK-MEL-2 melanoma
[11] = test system: EKVX NSCLC
[12] = test system: SN12C renal
[13] = test system: UO-31 renal
[14] = test system: TK-10 renal
[15] = test system: ACHN renal
[16] = test system: CAKI-1 renal
[17] = test system: A498 renal
[18] = test system: CCRF-CEM leukemia
[19] = test system: MOLT-4 leukemia

Measured: growth

N#Cc1c(-c2cccc(O)c2O)cc(-c2ccc3ccccc3c2)[nH]c1=O
inactive: [1] 52.8% | [2] 98.2% | [4] 41.1% | [5] 40.2% | [6] 67.5% | [7] 45.9% | [8] 77.5% | [9] 45.7% | [10] 98.8% | [11] 74.5% | [12] 58.4% | [13] 55.9% | [14] 85.4% | [15] 56.4% | [16] 75.6% | [17] 82.1% | [18] 13.4% | [19] 29.9%
active: [3] -6.63%

COc1ccc2[nH]cc(-c3nnc(N)nc3-c3c[nH]c4ncc(Br)cc34)c2c1
inactive: [1] 90.8% | [2] 96.7% | [3] 93.5% | [4] 91% | [5] 76.1% | [6] 110% | [7] 91.1% | [8] 80.1% | [9] 98.9% | [10] 104% | [11] 82.6% | [12] 77.1% | [13] 65.9% | [14] 101% | [15] 59% | [16] 70% | [17] 87.7% | [18] 88.9% | [19] 70.8%

CCOC(=O)COc1c(OC)c(OC)cc2oc(-c3cccc(C(=O)Nc4ccc(Cl)cc4)c3)cc(=O)c12
inactive: [1] 21.5% | [2] 22.9% | [3] 34.6% | [4] 62.3% | [5] 39.9% | [6] 41.1% | [7] 22.3% | [8] 55.1% | [9] 68.6% | [10] 71.3% | [11] 62.5% | [12] 58.3% | [13] 28.1% | [14] 87.7% | [16] 48.4% | [17] 82.7% | [18] 31.1% | [19] 19.8%

CCOC(=O)C1=C(N)N(c2ccccc2)C2=C(C(=O)CC(C)(C)C2)C1c1ccc(Cl)cc1Cl (centres undefined)
active: [6] 9.99% | [7] -1.66% | [10] -12.3% | [19] 7.23%
inactive: [1] 14% | [2] 35% | [3] 41.2% | [4] 28.1% | [5] 27.6% | [8] 27.2% | [9] 51.3% | [11] 18.8% | [12] 20.6% | [13] 16.8% | [14] 36.6% | [15] 17.1% | [17] 46.8% | [18] 19.3%

O=C(COc1ccc(NC(=O)Nc2ccccc2)cc1)N=Nc1c(O)[nH]c2ccc([N+](=O)[O-])cc12
active: [2] 6.92% | [3] 7.51% | [4] 0.584% | [5] -72.8% | [6] 2.22% | [9] -43.9% | [10] -69.2% | [12] 9.08% | [19] 3.7%
inactive: [1] 103% | [7] 28.4% | [8] 16% | [11] 73.5% | [13] 80.2% | [14] 116% | [15] 96.2% | [16] 78.4% | [17] 133% | [18] 18.4%

COc1ccc(C(=O)/C=C/c2ccc(OCc3ccc(F)cc3)c(OC)c2)cc1OC
inactive: [1] 10.2% | [2] 10.7% | [4] 15.4% | [5] 10.1% | [6] 24% | [7] 17.8% | [8] 18.8% | [9] 46.8% | [10] 52.9% | [11] 59.9% | [13] 21.5% | [14] 39.6% | [15] 28.5% | [16] 32.6% | [17] 94.7%
active: [3] -15% | [12] -1.58% | [18] 7.26% | [19] 9.77%

C/C(=N\N=C1/C(=O)Nc2ccc(Cl)cc21)c1ccc2c(c1)Nc1ccccc1S2
inactive: [4] 18.7% | [8] 13.5% | [11] 12.6% | [13] 18.2% | [14] 22.4% | [17] 23.7%
active: [1] 0.895% | [2] -31.1% | [3] 8.6% | [5] -32.1% | [6] -5.59% | [7] -15.6% | [9] -48.9% | [10] -13.6% | [12] -16.2% | [15] -3.77% | [18] 9.58% | [19] -1.18%

Cc1ccc2c(N)c(C(=O)Nc3ccc(-c4ccccc4)cc3)sc2n1
inactive: [1] 58.7% | [2] 84.3% | [3] 53.8% | [4] 63.5% | [5] 85.2% | [6] 68.5% | [7] 20.3% | [8] 72.2% | [9] 85.1% | [10] 58.9% | [11] 22.7% | [12] 65.1% | [13] 56.1% | [14] 75.3% | [15] 60.1% | [16] 59.4% | [17] 114% | [18] 55.4% | [19] 50.9%

Cn1cc(-c2nnc(N)nc2-c2c[nH]c3ccc(F)cc23)c2cccnc21
inactive: [1] 28.5% | [2] 16.8% | [3] 24.4% | [4] 52.2% | [5] 37.3% | [6] 63.7% | [7] 20.9% | [8] 36.9% | [9] 63.2% | [10] 15.7% | [11] 62.4% | [12] 45.9% | [13] 48.4% | [14] 82.4% | [15] 54.6% | [16] 45.7% | [17] 86.2% | [18] 47.9% | [19] 28.9%

Cn1cc(-c2nc(N)nnc2-c2c[nH]c3ccc(Br)cc23)c2cccnc21
inactive: [1] 33.2% | [2] 23.1% | [3] 31.3% | [4] 52.7% | [5] 39.5% | [6] 59.9% | [7] 26.3% | [8] 53.9% | [9] 59.9% | [10] 30.5% | [11] 67.4% | [12] 49.8% | [13] 48.9% | [14] 90.4% | [15] 50.6% | [17] 131% | [18] 36.1% | [19] 27.5%

COc1ccc2nc(Nc3cccc(NC(=O)c4ccc(CN5CCCN(C)CC5)c(C(F)(F)F)c4)c3)ccc2c1
active: [1] -64.7% | [2] -69.7% | [3] -35.3% | [4] -76.4% | [5] 1.47% | [6] -57% | [7] -69.2% | [8] -61.1% | [9] -74.9% | [10] -74.5% | [11] -98.5% | [12] -65.9% | [13] -66.9% | [14] -81.1% | [15] -91.5% | [17] -53.3% | [18] -43.6% | [19] -4.91%

CC(=O)Nc1ccc(-n2cnc3ccc(-c4ccc(O)cc4)cc32)cc1
inactive: [1] 52% | [2] 102% | [3] 56.5% | [4] 55.5% | [5] 37% | [6] 47.6% | [7] 54.6% | [8] 46.1% | [9] 44.3% | [10] 50.7% | [11] 54.8% | [12] 29.3% | [13] 46.2% | [14] 89.9% | [15] 24.7% | [16] 29.9% | [17] 92.8% | [18] 30.2% | [19] 11.3%

COc1ccc([C@H](C)Nc2nc(Cl)nc3ccccc23)cc1
active: [7] 5.57%
inactive: [1] 56.1% | [2] 28.8% | [3] 93.4% | [4] 60.6% | [5] 74.2% | [6] 77.1% | [8] 47.8% | [9] 59.9% | [10] 70.2% | [11] 19.2% | [12] 47.9% | [13] 47.1% | [14] 66.9% | [15] 54.3% | [16] 56.4% | [17] 108% | [18] 34.9% | [19] 20.8%

CC(=O)Nc1ccc(-n2cnc3cc(-c4ccc(O)cc4)ccc32)cc1C(F)(F)F
active: [3] 8.79% | [7] 5.35% | [15] 6.32%
inactive: [1] 16.1% | [2] 26.3% | [4] 27.8% | [5] 18% | [6] 44.8% | [8] 21.1% | [9] 20.5% | [10] 17.4% | [11] 27.3% | [12] 15.6% | [13] 10.3% | [14] 33% | [16] 28.6% | [17] 57.1% | [18] 40.5% | [19] 29.6%

CC1=C(C(=O)c2ccccc2)C(c2cccc(Cl)c2Cl)n2c(nc3ccccc32)N1 (centres undefined)
inactive: [1] 68.7% | [2] 54.6% | [3] 43% | [4] 39.3% | [5] 16.9% | [6] 45% | [7] 54.5% | [8] 36.6% | [9] 90.2% | [10] 76% | [11] 46.3% | [12] 53.6% | [13] 67.7% | [14] 102% | [15] 71.9% | [16] 47% | [17] 116% | [18] 40.5% | [19] 45.6%

C=C1CCC2C3(C)COC(c4ccccc4F)OC3CCC2(C)C1CC(O)C1=CCOC1=O (centres undefined)
inactive: [3] 43.9% | [4] 81.5% | [5] 53.4% | [6] 36.5% | [7] 65.8% | [8] 73.6% | [9] 47.6% | [10] 17.2% | [11] 85.3% | [12] 39.1% | [13] 11.7% | [14] 107% | [16] 66% | [17] 141% | [18] 16.7% | [19] 48.9%
active: [1] 9.86% | [2] 8.43% | [15] -23%
